High-throughput results from PubChem BioAssay.
Luc counter = Kinase-Glo luciferase inhibition (counter-screen); Potency, µM (doses to about 38.3 µM), for inactives: top-dose activity change, negative = inhibition, most hits filed as inhibitors; Kinase-Glo luciferase, ATP luminescence, 8 min; 200,000 compounds, 0.28% hits; active = well fitted inhibition curve with a large enough effect; inconclusive = small, poorly fitted or top-dose-only effect; also: potency is read from the fitted curve at half-maximal effect; nearly all actives have a fitted effect of over 60% in size
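Compounds were added to a substrate mix at pH 7.2 (50 mM imidazole, 10 uM ATP, within the enzyme's linear range), followed by Kinase-Glo detection reagent; luminescence was measured after 8 minutes at ambient temperature.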
PNC inhibitor = perinucleolar compartment assembly inhibition; AID 2417; activity change (PNC), negative = inhibition, % at 10 µM; PC3M PTB-GFP, PNC prevalence imaging, 16 h; hits give low values; 140,000 compounds, 3.1% hits;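 active = readout at or below -70, meaning at least 70% loss of cells showing the perinucleolar compartment, a nuclear body marking cancer cells; inconclusive = readout between -30 and a set limit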;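 also: plate controls were DMSO wells for no effect and camptothecin positive control wells for full effect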
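Compounds are pinned in duplicate onto adhered PC3M cells stably expressing GFP-tagged PTB and incubated 16 h at 37 C. Cells are then fixed, nuclei stained with Hoechst, and PNC-positive cells counted.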
HPGD inh = inhibitors of human 15-hydroxyprostaglandin dehydrogenase (HPGD). AID 894. P15428. 150,000 compounds, 4.3% hits. Potency, µM, inactives show at the highest dose activity change, negative = inhibition, most hits filed as inhibitors. purified HPGD, NADH fluorescence kinetic, PGE2 substrate; also: potency is read from the fitted curve at half-maximal effect
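NADH formation kinetics: reaction with 30 uM PGE2 and 1 mM NAD+ (final), 20 nM enzyme, Tris-HCl pH 8 with Tween 20, after 15 min compound preincubation at room temperature. Fluorescence change, last versus first of five reads.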
ALDH1A1 inh = ALDH1A1 (human) enzyme inhibition; Purified ALDH1A1, NADH fluorescence, propionaldehyde substrate; Potency, µM (highest dose often 75.3 µM), without a hit: at the highest dose activity, negative = inhibition, usual class: inhibitors; 220,000 compounds, 7.3% hits;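 also: potency is read from the fitted curve at half-maximal effect; plate controls were no enzyme wells and a reference inhibitor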
Target sequence (P00352 whole entry, looked up): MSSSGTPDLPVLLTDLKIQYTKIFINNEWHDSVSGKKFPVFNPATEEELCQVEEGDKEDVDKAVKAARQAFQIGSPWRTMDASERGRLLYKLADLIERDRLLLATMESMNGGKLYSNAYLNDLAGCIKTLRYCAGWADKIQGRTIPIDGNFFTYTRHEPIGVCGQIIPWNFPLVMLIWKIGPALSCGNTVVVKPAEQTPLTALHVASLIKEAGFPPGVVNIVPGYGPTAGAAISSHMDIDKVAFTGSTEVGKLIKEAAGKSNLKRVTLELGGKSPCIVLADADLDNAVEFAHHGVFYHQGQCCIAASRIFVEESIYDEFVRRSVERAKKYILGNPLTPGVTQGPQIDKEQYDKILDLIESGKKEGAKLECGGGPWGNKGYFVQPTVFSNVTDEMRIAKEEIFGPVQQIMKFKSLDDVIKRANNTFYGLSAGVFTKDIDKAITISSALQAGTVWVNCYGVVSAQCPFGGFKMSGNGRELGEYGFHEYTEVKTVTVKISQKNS
LMNA splice mod = LMNA splicing modulation. HeLa LMNA splicing GFP/RFP minigene ratio, 48 h. Potency, µM (doses to about 46.1 µM), inactives show top-dose ratio change, negative = inhibition, most hits filed as inhibitors. 200,000 compounds, 0.01% hits. AID 1487; active = well fitted inhibition curve with a large enough effect in the signal ratio, with a control signal flat, not every such curve was filed as active; inconclusive = small, poorly fitted or top-dose-only effect, or effect the other way, or a change in a side signal; the % refers to the signal ratio; also: potency is read from the fitted curve at half-maximal effect
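S3 HeLa cells stably expressing lamin A-EGFP splicing minigene plus DsRed2, 600 cells/well, 48 h compound exposure at 37C. Laser-scanning cytometry; analysed as GFP (500-530 nm)/RFP (575-640 nm) total intensity ratio; 0.5% DMSO vehicle.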
Active calls of the source: *; ! = a repeat was not active; [ ] = another dose, or the depositor's remark. Shown are actives, neighbours in structure and some others; about 10% of the full set was active somewhere. Unless noted, calls follow the shape of the dose curve; as a rule, active = well fitted inhibition curve with a large enough effect (not every such curve was filed as active); inconclusive = small, poorly fitted or top-dose-only effect, or another doubt; inactive = no such curve, though single readings can be large or run the other way. Unless noted, % is scaled to controls: 0 for no effect and ±100 for the full control effect.

`CCN(CC)CCCNC(=O)c1ccc2c(SCC(=O)O)c3c(nc2c1)CCC3` gave Luc counter 0%, PNC inhibitor -16, HPGD inh -8%, ALDH1A1 inh 0% and LMNA splice mod 11%.
Screening Cc1[nH]n(-c2ccccc2)c(=O)c1/C=N/NC(=O)C(C)C returned Luc counter -3%, ALDH1A1 inh 25µM* and LMNA splice mod inconclusive.
`CCOC(=O)c1[nH]c(C)c(C(=O)N2CCN(C(=O)c3ccco3)CC2)c1C` gave Luc counter -1%, PNC inhibitor -100*, HPGD inh -7%, ALDH1A1 inh -5% and LMNA splice mod -8%.
For COc1ccc(Cn2nnnc2C(c2cc(OC)ccc2OC)N2CCC(C(N)=O)CC2)cc1 (stereo not given) the results were Luc counter -1%, PNC inhibitor 11, HPGD inh -5%, ALDH1A1 inh 14µM* and LMNA splice mod inconclusive.
COC(=O)c1cc(NCc2cccs2)ccc1N1CCOCC1 was read as Luc counter -1%, PNC inhibitor -22, HPGD inh -9%, ALDH1A1 inh 18µM* and LMNA splice mod -3%.
Screening Cc1ccc(NC(=O)N2CCN(c3cc(-c4noc(C)n4)ccc3C)CC2)c(F)c1 returned LMNA splice mod -19%[46 µM].
`Cc1cccc(N(Cc2cc3ccccc3[nH]c2=O)S(C)(=O)=O)c1` gave ALDH1A1 inh 24µM*.
For CCc1ccc(CNC(=O)CN2C(=O)c3cccnc3Oc3ccc(Cl)cc32)cc1 the results were LMNA splice mod 18%[46 µM].
`CCc1ccccc1-n1cnc2cc(C(=O)NC3CCCCCC3)ccc21` gave LMNA splice mod -8%[46 µM].
O=c1[nH]c(/C(=N\O)c2ccccc2)no1 was read as Luc counter 1%, PNC inhibitor inconclusive, HPGD inh inconclusive, ALDH1A1 inh 24µM* and LMNA splice mod 14%.
CN(C)S(=O)(=O)c1ccc(C(=O)Nc2ccc(CN3CCCC3)cc2)cc1 was read as Luc counter -1%, PNC inhibitor 20, HPGD inh -24%, ALDH1A1 inh inconclusive and LMNA splice mod inconclusive.
Screening CCN(CC)C(=O)C1CCCN(c2ccc([N+](=O)[O-])cc2/C=N/NC(=O)c2cccc(O)c2)C1 (stereo not given) returned Luc counter -3%, PNC inhibitor -8, HPGD inh -26%, ALDH1A1 inh 28µM* and LMNA splice mod -3%.
`Cc1ccc(NC(=O)Cn2cc(S(=O)(=O)N3CCCC3)c(S(=O)(=O)N3CCCC3)c2)c(C)c1` gave LMNA splice mod 14%[46 µM].
For CN(N=O)C(=O)N[C@H]1C(O)OC(CO)[C@@H](O)[C@H]1O (stereo not given in full) the results were Luc counter 0%, HPGD inh -14% and ALDH1A1 inh 5%.
`Cc1cccc(NC(=O)CSc2nnc(-c3ccco3)c(-c3ccco3)n2)c1C` gave Luc counter -3%, PNC inhibitor 0, HPGD inh 10µM*, ALDH1A1 inh 3.5µM* and LMNA splice mod 0%[0.0737 µM].
Screening CCc1ccc(NC(=O)CSC2=Nc3ccccc3C3=NC(CC(=O)NCc4ccccc4)C(=O)N23)cc1 (stereo not given) returned LMNA splice mod -9%[46 µM].
Screening NNC(=O)c1sc2cc(C(F)(F)F)cnc2c1-c1cccs1 returned ALDH1A1 inh 0.2µM*.
O=S(=O)(c1ccc(S(=O)(=O)N2CCN(Cc3ccccc3)CC2)cc1)N1CCOCC1 was read as Luc counter -1%, PNC inhibitor 23, HPGD inh 5%, ALDH1A1 inh 14% and LMNA splice mod 6%.
Cc1ccc(C)c(/C(O)=C2\C(=O)C(=O)N(CCCn3ccnc3)C2c2ccncc2)c1 (stereo not given) was read as Luc counter 7%, PNC inhibitor 24, HPGD inh 28µM*, ALDH1A1 inh inconclusive and LMNA splice mod 7%.
Cc1cc(C(=O)COC(=O)C2=NNC(=O)CC2)c(C)n1-c1ccccc1 was read as Luc counter 14%, PNC inhibitor inconclusive, HPGD inh -19%, ALDH1A1 inh 16µM* and LMNA splice mod 7%.
CC1Cc2cc(-c3csc(NC(=O)Cc4cccs4)n3)ccc2N1S(C)(=O)=O (stereo not given) was read as Luc counter -4%, PNC inhibitor -125*, HPGD inh -13%, ALDH1A1 inh inconclusive and LMNA splice mod inconclusive.
`CC(Sc1ncc(C#N)c(N)n1)C(=O)Nc1ccccc1` (stereo not given) gave Luc counter 1%, PNC inhibitor -112*, HPGD inh -2%, ALDH1A1 inh -3% and LMNA splice mod -6%.
For Cc1ccccc1OCC(=O)OCc1cc(=O)n2nc(C3CC3)sc2n1 the results were LMNA splice mod 2%[46 µM].
O=C(CCCOc1ccc(Cl)cc1Cl)NCCCO was read as Luc counter 6%, PNC inhibitor inconclusive, HPGD inh -10%, ALDH1A1 inh -1% and LMNA splice mod 1%.
`O=C(CCNS(=O)(=O)c1ccc2c(c1)CCCC(=O)N2)NCc1ccccc1Cl` gave LMNA splice mod 9%[46 µM].
For COc1ccc(N=C2S/C(=C\c3ccc(N4CCOCC4)o3)C(=O)N2CCc2c[nH]c3ccccc23)cc1 the results were Luc counter -9%, PNC inhibitor inconclusive, HPGD inh inconclusive, ALDH1A1 inh 8.9µM* and LMNA splice mod inconclusive.
Screening Cc1oc2ncn(C)c(=O)c2c1C(=O)N(C)c1ccccc1F returned LMNA splice mod -2%[46 µM].
Screening O=c1c(Cl)c(NCc2ccccc2Cl)cnn1C12CC3CC(CC(C3)C1)C2 returned Luc counter 5%, PNC inhibitor -13, HPGD inh -20%, ALDH1A1 inh inconclusive and LMNA splice mod -5%.
Screening CCOC(=O)C(NC(=O)c1ccccc1)(N1CCCC1=O)C(F)(F)F (stereo not given) returned Luc counter -2%, PNC inhibitor -85*, HPGD inh -14%, ALDH1A1 inh 8% and LMNA splice mod 7%.
COc1cccc(Cn2c(=O)cnc3cnc(Oc4cccc(Cl)c4)nc32)c1 was read as Luc counter 0%, HPGD inh inconclusive and ALDH1A1 inh inconclusive.
Screening C[C@@H]1c2ccccc2Cn2cc3c(c21)C(=O)c1cccc(OP(=O)(O)OCc2ccccc2)c1C3=O returned Luc counter -3%[7.66 µM], HPGD inh -26% and ALDH1A1 inh 12%[13.5 µM].
Screening O=C1c2ccccc2C(=O)N1c1cccc(-c2nc3ccccc3o2)c1 returned Luc counter 5%, PNC inhibitor -89*, HPGD inh -7%, ALDH1A1 inh 5% and LMNA splice mod 7%.
